hgDAF-12 ag = agonists of H. glycines DAF-12 nuclear receptor | HEK293 GAL4-hgDAF12 UAS-luciferase reporter, agonist luminescence; normalized to butyrate control | 370,000 compounds, 1.8% hits | activation, % at 6.8 µM;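 active = activation above a cutoff set at the mean of all screened compounds plus 3 SD, cut at about 10% in these data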;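 also: 0% = DMSO wells and 100% = sodium butyrate wells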
GAA850 FXN act = increases GAA850 frataxin promoter reporter activity | HEK293 lucGAA850 FXN promoter luciferase reporter, 24 h; percent of 10 µM SAHA response | 360,000 compounds, 0.56% hits | activation, % at 6 µM;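 active = activation above the average of all compounds screened plus 3 SD, cutoff fixed separately per campaign, cut at about 7.5% in these data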;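 also: 0% = DMSO wells and 100% = 10 µM SAHA wells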
DAX1 inh-1 = blocks DAX1 repression of SF-1 activated StAR promoter | 370,000 compounds, 1.1% hits | HEK293T StAR-luciferase reporter, SF-1/DAX-1 repression relief | inhibition, % at 6.8 µM;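 active = inhibition above the mean over all tested compounds plus 3 SD, cut at about 3.6% in these data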;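 also: 0% = DAX-1 cells with DMSO and 100% = cells lacking DAX-1 with DMSO; higher inhibition means more luminescence from relief of DAX-1 repression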
ssDAF-12 act = activates DAF-12 receptor from parasite S. stercoralis; HEK293 ssDAF-12/GRIP1 lit1-tk-luc reporter, luminescence; % of 3 µM dafachronic acid response; activation, % at 6.8 µM; 370,000 compounds, 1% hits;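 active = activation above the mean over all tested compounds plus 3 SD, cut at about 0.9% in these data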;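 also: 0% = DMSO-only wells and 100% = 3 µM delta7-dafachronic acid wells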
DAX1 inh-2 = NR0B1 (DAX1) inhibition; 340,000 compounds, 0.99% hits; inhibition, % at 6.75 µM; HEK293 Gal4-DAX1 luciferase reporter, luminescence; P51843; AID 504766;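 active = inhibition above the mean over all tested compounds plus 3 SD, cut at about 4.2% in these data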;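 also: 0% = DAX1-transfected cells with DMSO and 100% = empty-vector control cells with DMSO; inhibition shows as a rise in luminescence from relieved DAX1 repression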
Target sequence (P51843 207-470 limits assumed): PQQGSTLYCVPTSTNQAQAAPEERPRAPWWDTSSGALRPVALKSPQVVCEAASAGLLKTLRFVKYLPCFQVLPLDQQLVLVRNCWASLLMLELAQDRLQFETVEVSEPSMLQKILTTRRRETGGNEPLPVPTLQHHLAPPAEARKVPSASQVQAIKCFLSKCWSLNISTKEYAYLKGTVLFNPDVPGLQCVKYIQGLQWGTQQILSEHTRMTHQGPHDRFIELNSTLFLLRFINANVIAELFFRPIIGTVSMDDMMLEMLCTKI
hcDAF12 agonist = H. contortus DAF-12 activation, primary screen; HEK293 hcDAF-12 lit1-tk-luc reporter, luminescence; 0% DMSO, 100% Δ7-dafachronic acid; AID 652067; 370,000 compounds, 1.4% hits; activation, % at 6.8 µM;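 active = activation above the mean of all tested compounds plus 3 SD, cut at about 5.5% in these data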;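 also: 100% = response to 3 µM Δ7-dafachronic acid high control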
* hit, by the source's call; / = not tested or not shown. An excerpt weighted towards active compounds, which were near 4.5% of everything screened.

SMILES	hgDAF-12 ag	GAA850 FXN act	DAX1 inh-1	ssDAF-12 act	DAX1 inh-2	hcDAF12 agonist
O=c1oc(-c2ccc(O)c(O)c2)cc2cc(O)cc(O)c12	9	7	2	1	7.6*	13*
O=c1c2ccccc2nc2sc3ccccc3n12	3	6	2	0	3	1
Cc1nn(-c2ccccc2)c2c1C(c1ccc(O)c(O)c1)N1C(=N2)C(Nc2ccccc2)=Nc2ccccc21 (stereo unspecified)	-1	-1	0	-1	4.3*	-1
Cc1ccc(CN2CCN(/N=C/c3ccccc3)CC2)cc1	-1	3	0	-1	7.7*	0
O=C(Nc1ccc(F)cc1)Nc1ccc(Oc2ncnc3cc(Cl)ccc23)nc1	-1	1	0	-1	1	0
CCN(Cc1ccccc1)C(=O)CCc1nc(CN2CCN(C(=O)c3ccc([N+](=O)[O-])cc3)CC2)no1	-1	-2	-2	-1	0	1
CCCCN(C)CCCNC(=O)c1ccc2c(c1)N(CC)C(=O)c1ccccc1S2=O (stereo unspecified)	1	1	0	-1	0	0
Cc1ccc(S(=O)(=O)N2[C@@H](Cc3ccccc3)CO[C@H]2CC(=O)c2ccccc2)cc1	-1	/	-1	-1	/	1
Cc1cc(C)c(C(N)=O)c(SCC(=O)c2cc(C)c(C)cc2C)n1	0	-1	0	-2	-1	-3
Cc1ccc(Sc2ncccc2NC(=O)c2ccccc2Cl)cc1	2	0	0	-1	/	-2
CC(C)CN1C(=O)[C@]2(CC(=O)N(C)C2c2ccccc2)c2cc(-n3cc(CCCC#N)nn3)ccc21 (stereo partly specified)	0	/	0	-1	/	3
CNc1nnc(-c2ccc(N(C)C)cc2)s1	11*	-1	5.8*	0	-2	4
C=CCCC(=O)N1CCC(C(=O)NC2CCCc3ccccc32)CC1 (stereo unspecified)	3	/	0	-1	/	-4
O=C(O)c1cc2c(cn1)[nH]c1ccccc12	1	0	0	0	2	6.3*
CC1CC(=S)Nc2ccccc2N1C(=O)Nc1ccccc1 (stereo unspecified)	-1	2	0	-2	5.2*	0
Cc1c(P(=O)(c2ccccc2)c2ccccc2)c2ccccc2n1C	1	0	-1	-1	/	-3
Cc1ccsc1/C=N/N1CCN(c2ccccn2)CC1	1	3	0	-2	-1	-1
O=C(CSc1nc2ccsc2c(=O)n1CC1CCC(C(=O)O)CC1)c1ccc(F)cc1 (stereo unspecified)	11*	0	-1	-2	1	-1
COC(=O)C(C(=O)OC)[C@H]1C=C[C@@H](C(=O)NS(=O)(=O)c2ccc(C)cc2)N(C(C)=O)C1	-2	/	0	-1	/	-1
CSCc1ccc(C(=O)NCCSc2ccc(Br)cc2)cc1	6	3	4.1*	-1	0	5
CCNC(=O)CSc1nc(-c2ccc(F)cc2)cs1	2	1	2	-1	-1	-1
COc1ccccc1Nc1nc(-c2cccnc2)cs1	12*	4	0	1.2*	1	2
Fc1ccc(NCc2cccnc2)cc1F	1	0	0	1.2*	-1	4
CC[C@]12c3[nH]c4cc(CCC(=O)N(C)C)ccc4c3CCN1C(=O)[C@@H](CC(=O)NC/C=C(\C)CCC=C(C)C)C[C@@H]2C(=O)N1CCN(C(=O)c2ccco2)CC1	/	0	/	/	1	/
CC(=O)Nc1ccc(OCCC[n+]2ccccc2)cc1	2	-1	-1	-1	2	1
SMILES	hgDAF-12 ag	GAA850 FXN act	DAX1 inh-1	ssDAF-12 act	DAX1 inh-2	hcDAF12 agonist
COc1cc(CNCc2ccccn2)ccc1OCc1ccc(Cl)cc1Cl	-2	4	-1	-1	1	-1
CCCCN1CC[C@@H](C)Oc2cc(Br)ccc2S1(=O)=O	-2	/	-1	-1	/	1
Cc1ccc(NC(=O)c2ccccc2)cc1C	3	3	0	-1	1	0
COc1cccc(C(=O)n2ccc3ccc(-c4ccc5ccn(Cc6ccc(C#N)cc6)c5c4)cc32)c1	3	/	-1	-1	/	0
Cc1c(/C=N\NC(=O)c2ccc(F)cc2)cnn1C	0	3	0	-1	-1	0
C=C(C)[C@@H]1CC2=C(OC)C(CC=C(C)C)(CC=C(C)C)C(=O)C(C(=O)c3ccccc3)=C2O1	-1	/	0	-2	/	-2
COC(=O)COc1cccc(NC(=O)c2ccc(C)cc2)c1	4	0	0	-1	-1	-2
CCc1ccc(C2=NN(C(=O)CCC(=O)O)C(c3cccs3)C2)cc1 (stereo unspecified)	6	4	-1	0	4.7*	1
COc1ccc(OCc2cc(C(=O)NC3CCOCC3)no2)c2ccccc12	3	-2	-2	0	0	6.3*
Cc1ccc(C(=O)Nc2ccc(N3CCN(C)CC3)cc2)cc1C	9	1	1	0	4.7*	3
O=C(CN1C(=O)CCC1=O)NC(=O)NC1CCCC1	1	2	1	0	4.6*	0
COc1ccccc1/C=C/C=N/NC(=O)c1cc(-c2ccc(C)o2)[nH]n1	0	-1	0	-1	-1	-3
N/C(=N\OC(=O)c1ccc(Cl)cc1)c1ccccn1	-2	-4	4.2*	-1	-4	5
Cc1ccc(NC(=O)c2snc3ccc(Cl)cc23)cc1C	10	4	2	0	2	6.0*
C[C@@H]1CN([C@H](C)CO)C(=O)Cc2cc(NS(=O)(=O)c3cn(C)cn3)ccc2O[C@H]1CN(C)S(=O)(=O)c1ccc(Cl)cc1	0	-3	1	0	2	-2
Cc1ccc(NC(=O)c2ccc3nccnc3c2)c(C)c1	12*	2	1	0	-1	2
COc1ccccc1C(=O)NC1CCCCN(Cc2ccccc2C)C1=O (stereo unspecified)	-6	/	-1	-2	/	-3
CCCCCCCCN1C(=O)[C@@H](CC(=O)NCCCOCCCC)C[C@@]2(C(=O)OC)C1=C[C@H](COCc1ccccc1)O[C@@H]2C	3	/	-1	-2	/	1
O=C(OC12CCCN(C1)/C(=C/c1ccc(Cl)cc1)C2)C1CCCCC1 (stereo unspecified)	-1	/	1	-1	/	1
COCCNC(=O)c1ccc2c(c1)NC(=O)CS2	2	0	0	-2	0	0
Cc1[nH]c2ccccc2c1/C=N/NC(=O)c1cccc(F)c1	7	3	1	0	7.8*	1
CCC(=O)N1C(C(=O)N2CCCC2)CSC1c1ccc(OC)cc1 (stereo unspecified)	1	2	0	-1	4.3*	-1
O=C(CSc1nc2ccsc2c(=O)n1NC(=O)c1ccccc1)Nc1nccs1	11*	1	1	0	1	1

Screens as filed in PubChem BioAssay.
